Measurements from PubChem BioAssay (Tox21).
Several values for one entry are separate records, joined by “and”; a condition that tells them apart may be missing. Equal entries are not always repeated. Results filed as inconclusive are left out. Entries that show only a call come without a potency. The source holds several records for some structures; these can differ, active in one and inactive in another. Activity calls are given as the source filed them. Unless noted, the call rests on the fitted dose curve; in most records, active means well fitted curve in the direction sought with a large enough effect in the repeat runs; inconclusive means weak or mixed curves; inactive means no such curve, though single readings can be large; an effect the other way counts as inactive or inconclusive.

Assays:
[1] = qHTS assay for identifying genotoxic compounds that show differential cytotoxicity against isogenic chicken DT40 cell lines with known DNA damage response pathways - wild type cell line (AID 743012); further: nearly all actives have a fitted effect of over 60% in size; further: potency means the concentration at half of the fitted maximal effect
In short: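 Viability by ATP luminescence (CellTiter-Glo, 30 min RT) after 40 h compound treatment at 37 C/5% CO2, using 300 parental DNA repair-proficient DT40 cells per well.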

[2] = qHTS assay for identifying genotoxic compounds that show differential cytotoxicity against isogenic chicken DT40 cell lines with known DNA damage response pathways - Rev3 mutant cell line (AID 743014); further: nearly all actives have a fitted effect of over 55% in size; further: potency means the concentration at half of the fitted maximal effect
[3] = qHTS assay for identifying genotoxic compounds that show differential cytotoxicity against isogenic chicken DT40 cell lines with known DNA damage response pathways - Rad54/Ku70 mutant cell line (AID 743015); further: nearly all actives have a fitted effect of over 60% in size; further: potency means the concentration at half of the fitted maximal effect
[4] = qHTS assay to identify small molecule antagonists of the androgen receptor (AR) signaling pathway - cell viability counter screen (AID 743033; further: nearly all actives have a fitted effect of over 45% in size; further: potency means the concentration at half of the fitted maximal effect)
[5] = qHTS assay to identify small molecule antagonists of the androgen receptor (AR) signaling pathway using the MDA cell line - cell viability counter screen (AID 743041; further: nearly all actives have a fitted effect of over 45% in size)
In short: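 qHTS viability read-out; MDA-kb2 AR-luc; R1881-stimulated; 16 h exposure at 37C, 0% CO2; CellTiter-Fluor, 30 min; fluorescence intensity.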

[6] = qHTS assay to identify small molecule antagonists of the thyroid receptor (TR) signaling pathway - cell viability counter screen (AID 743064); further: nearly all actives have a fitted effect of over 50% in size
In short: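 GH3.TRE-Luc rat pituitary cells carrying a TRE-luciferase reporter were treated with compound plus 1 nM T3 (final) for 23.5 h at 37 °C. Viability was then read in the same wells by CellTiter-Fluor fluorescence after a further 30 min.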

[7] = qHTS assay to identify small molecule antagonists of the thyroid receptor (TR) signaling pathway (AID 743065); further: nearly all actives have a fitted effect of over 55% in size; further: potency means the concentration at half of the fitted maximal effect
In short: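 GH3.TRE-Luc rat pituitary cells carrying two TR response elements driving luciferase were plated for 4 h, given compound plus 1 nM T3 (final), and incubated 23.5 h at 37 C. ONE-Glo luminescence measured reporter inhibition; CellTiter-Fluor fluorescence tracked cytotoxicity.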

[8] = tested on: thyroid hormone receptor (rat, GH3 cells); experiment: qHTS assay to identify small molecule agonists of the thyroid receptor (TR) signaling pathway (AID 743066; calls by dose curve)
[9] = qHTS assay to identify small molecule antagonists of the estrogen receptor alpha (ER-alpha) signaling pathway - cell viability counter screen (AID 743074; calls by dose curve; further: nearly all actives have a fitted effect of over 45% in size)
[10] = qHTS assay to identify small molecule antagonists of the estrogen receptor alpha (ER-alpha) signaling pathway using the BG1 cell line - cell viability counter screen (AID 743081);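 further: compound given together with 17beta-estradiol as the ER stimulus; series mostly up to about 70 µM; nearly all actives have a fitted effect of over 45% in size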
[11] = target: Aromatase (Homo sapiens) (UniProt P11511); experiment: qHTS assay to identify aromatase inhibitors (AID 743083); further: nearly all actives have a fitted effect of over 55% in size; further: potency means the concentration at half of the fitted maximal effect
[12] = target: Estrogen receptor (Homo sapiens) (UniProt P03372); experiment: qHTS assay to identify small molecule antagonists of the estrogen receptor alpha (ER-alpha) signaling pathway (AID 743069; active means well fitted curve in the direction sought with a large enough effect in the signal ratio in the repeat runs, not every such curve was filed as active; the % refers to the signal ratio)
In short: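 Screening used a UAS-driven beta-lactamase reporter integrated into HEK293 cells expressing ER-alpha, stimulated with 17beta-estradiol alongside test compounds over 18 hr at 37C; signal came from LiveBLAzer B/G FRET fluorescence.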

[13] = target: Estrogen receptor (Homo sapiens) (UniProt P03372); experiment: qHTS assay to identify small molecule agonists of the estrogen receptor alpha (ER-alpha) signaling pathway (AID 743075; calls by dose curve)
[14] = qHTS assay to identify small molecule antagonists of the estrogen receptor alpha (ER-alpha) signaling pathway using the BG1 cell line (AID 743080; calls by dose curve;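 further: BG1 cells stimulated with 17beta-estradiol alongside compound; series mostly up to about 70 µM; nearly all actives have a fitted effect of over 25% in size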)
In short: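 BG1-Luc-4E2 cells (endogenous full-length ER-alpha, 4xERE luciferase) hormone-starved 5 days in charcoal-stripped FBS, plated 4,000/well for 24 h, then compound plus 17beta-estradiol for 21.5 h at 37 C; ONE-Glo luminescence read.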

[15] = target: Estrogen receptor (Homo sapiens) (UniProt P03372); experiment: qHTS assay to identify small molecule agonists of the estrogen receptor alpha (ER-alpha) signaling pathway using the BG1 cell line (AID 743079); further: nearly all actives have a fitted effect of over 20% in size; further: potency means the concentration at half of the fitted maximal effect

Estrogen receptor (Homo sapiens), sequence (P03372 whole entry, looked up): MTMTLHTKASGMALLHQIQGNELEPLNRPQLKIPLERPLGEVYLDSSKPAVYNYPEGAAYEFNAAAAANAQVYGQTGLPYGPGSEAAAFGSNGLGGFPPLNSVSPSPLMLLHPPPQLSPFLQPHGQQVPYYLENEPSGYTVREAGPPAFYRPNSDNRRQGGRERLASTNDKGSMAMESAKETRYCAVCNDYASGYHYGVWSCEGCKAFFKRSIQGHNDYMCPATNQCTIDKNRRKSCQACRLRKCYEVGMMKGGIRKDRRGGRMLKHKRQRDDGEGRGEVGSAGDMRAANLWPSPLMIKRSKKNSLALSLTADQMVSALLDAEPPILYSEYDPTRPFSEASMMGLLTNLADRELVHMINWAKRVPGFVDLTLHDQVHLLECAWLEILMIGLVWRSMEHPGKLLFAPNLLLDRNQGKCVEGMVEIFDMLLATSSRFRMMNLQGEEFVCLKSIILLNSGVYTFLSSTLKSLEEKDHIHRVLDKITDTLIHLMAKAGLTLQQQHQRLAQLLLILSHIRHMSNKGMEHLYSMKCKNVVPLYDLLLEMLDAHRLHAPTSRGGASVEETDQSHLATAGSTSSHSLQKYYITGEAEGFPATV
Aromatase (Homo sapiens), sequence (P11511 whole entry, looked up): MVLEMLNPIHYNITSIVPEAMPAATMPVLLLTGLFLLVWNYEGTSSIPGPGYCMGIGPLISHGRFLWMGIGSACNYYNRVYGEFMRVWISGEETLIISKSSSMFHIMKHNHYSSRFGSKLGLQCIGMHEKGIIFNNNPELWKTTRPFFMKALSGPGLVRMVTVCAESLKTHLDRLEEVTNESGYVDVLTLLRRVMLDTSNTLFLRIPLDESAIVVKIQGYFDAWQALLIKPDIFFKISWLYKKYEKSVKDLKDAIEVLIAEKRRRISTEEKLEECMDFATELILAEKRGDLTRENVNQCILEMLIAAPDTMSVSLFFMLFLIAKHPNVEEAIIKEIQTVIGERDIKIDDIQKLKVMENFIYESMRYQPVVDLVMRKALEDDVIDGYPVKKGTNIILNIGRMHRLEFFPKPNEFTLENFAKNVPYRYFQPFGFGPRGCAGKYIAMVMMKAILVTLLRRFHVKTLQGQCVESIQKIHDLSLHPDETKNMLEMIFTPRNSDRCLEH

Row | Structure (SMILES) | Potency [1] | Potency [2] | Potency [3] | Potency [4] | Potency [5] | Potency [6] | Potency [7] | Potency [8] | Potency [9] | Potency [10] | Potency [11] | Potency [12] | Potency [13] | Potency [14] | Potency [15]
1 | Nc1ccc(Cl)c(Cl)c1 | inactive | inactive | inactive | inactive | inactive | inactive | inactive | inactive | inactive | inactive | inactive | – | – | – | –
2 | Clc1nc(Cl)nc(Cl)n1 | 15.4 µM (active) | inactive and 15.4 µM (active) | inactive and 13.7 µM (active) | inactive | inactive | inactive | inactive | inactive | inactive | inactive | inactive | inactive | inactive | inactive | –
3 | O=P(O)(O)CCCl | inactive | inactive | inactive | inactive | inactive | inactive | inactive | inactive | inactive | inactive | inactive | inactive | inactive | inactive | inactive
4 | CC(O)CCO (stereo not given) | inactive | inactive and 68.6 µM (active) | inactive | inactive | inactive | inactive | inactive | inactive | inactive | inactive | inactive | – | – | – | –
5 | Nc1ccc(-c2ccc(N)c(N)c2)cc1N | 60.9 µM (active) and 9.69 µM (active) | 60.9 µM (active) and 12.2 µM (active) | 68.4 µM (active) and 12.2 µM (active) | inactive | – | – | – | – | inactive | inactive | 6.09 µM (active) and inactive | – | – | – | –
6 | CC(C)=CC1C(C(=O)OCc2coc(Cc3ccccc3)c2)C1(C)C (stereo not given) | inactive and 38.5 µM (active) | inactive and 54.4 µM (active) | inactive and 43.2 µM (active) | inactive | inactive | inactive | – | inactive | inactive | inactive | inactive | inactive | inactive | inactive | inactive
7 | C#C[C@]1(O)CC[C@H]2[C@@H]3CCC4=CC(=O)CC[C@]4(C)[C@H]3CC[C@@]21C | inactive | inactive | inactive | inactive | inactive | inactive | 6.86 µM (active) | inactive | inactive | inactive | inactive | – | – | – | –
8 | S=C1NCCN1 | inactive | inactive | inactive | inactive | inactive | – | inactive | inactive | inactive | inactive | inactive | – | – | – | –
9 | ClC1C(Cl)C(Cl)C(Cl)C(Cl)C1Cl (stereo not given) | inactive and 54.5 µM (active) | inactive and 48.6 µM (active) and 24.3 µM (active) | inactive and 48.6 µM (active) and 17.2 µM (active) | inactive | inactive | inactive | – | inactive | inactive | inactive | inactive and 54.5 µM (active) | – | – | – | –
10 | O=[N+]([O-])c1cccc2ccccc12 | inactive | inactive | inactive | inactive | inactive | inactive | inactive | inactive | inactive | inactive | inactive | inactive | inactive | inactive | inactive
11 | NNC(N)=S | 28.4 µM (active) | 20.1 µM (active) | 28.4 µM (active) | 14.3 µM (active) | – | inactive | inactive | inactive | – | inactive | 50.4 µM (active) and inactive | inactive | inactive | inactive | inactive
12 | NC(=S)Nc1ccccc1 | inactive | inactive | inactive | inactive | inactive | inactive | inactive | inactive | inactive | inactive | inactive | inactive | inactive | inactive | inactive
13 | O=C(NC(=O)c1c(F)cccc1F)Nc1ccc(Cl)cc1 | inactive | inactive | inactive | inactive | inactive | inactive | inactive | inactive | inactive | inactive | inactive | inactive | inactive | – | inactive and 2.43 µM (active)
14 | Oc1cc(Cl)ccc1Cl | inactive | inactive | inactive | inactive | inactive | inactive | inactive | inactive | – | inactive | inactive | – | – | – | –
15 | N#CC(Br)Br | inactive | inactive | inactive | inactive | inactive | inactive | inactive | inactive | inactive | inactive | inactive | inactive | inactive | inactive | inactive
